# Measured values published in article PMC5700166.
# Tests used:
# Experiment in all cases: protein-binding microarray (PBM); PBM: ~300 nM protein, 6 mM HEPES pH 7.8, 80 mM KCl, 0.5 mM EDTA, 0.5 mM EGTA, 6% glycerol, 35 ng/ul poly-dIdC, 1% milk, 1 h, room temperature; Ap Aiptasia and Nv Nematostella (sea anemones) / Co Capsaspora / Aq Amphimedon (sponge) / Dm Drosophila / Hu human; RHD is the Rel homology domain; high values mean tight binding
# Settings in all cases: dsDNA, one strand shown
# [1] = biological target: T1, GST-Ap-NF-kB RHD (Exaiptasia pallida (Aiptasia), UniProt A0A913YAJ5 2-422)
# T1 sequence: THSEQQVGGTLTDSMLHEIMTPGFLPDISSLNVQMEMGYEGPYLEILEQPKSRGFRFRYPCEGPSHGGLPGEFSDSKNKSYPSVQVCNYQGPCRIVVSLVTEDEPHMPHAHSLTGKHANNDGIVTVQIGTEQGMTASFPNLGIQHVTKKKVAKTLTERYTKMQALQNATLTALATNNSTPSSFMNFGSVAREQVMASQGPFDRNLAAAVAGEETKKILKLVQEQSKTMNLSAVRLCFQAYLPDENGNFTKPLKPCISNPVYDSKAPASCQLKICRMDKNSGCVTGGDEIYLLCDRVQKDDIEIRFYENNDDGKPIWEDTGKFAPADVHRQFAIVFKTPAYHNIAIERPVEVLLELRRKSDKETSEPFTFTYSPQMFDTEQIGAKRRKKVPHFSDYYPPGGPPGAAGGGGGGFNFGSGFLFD
# [2] = biological target: T2, GST-Nv-NF-kB (Cys allele) (Nematostella vectensis, UniProt E5G601 2-411)
# T2 sequence: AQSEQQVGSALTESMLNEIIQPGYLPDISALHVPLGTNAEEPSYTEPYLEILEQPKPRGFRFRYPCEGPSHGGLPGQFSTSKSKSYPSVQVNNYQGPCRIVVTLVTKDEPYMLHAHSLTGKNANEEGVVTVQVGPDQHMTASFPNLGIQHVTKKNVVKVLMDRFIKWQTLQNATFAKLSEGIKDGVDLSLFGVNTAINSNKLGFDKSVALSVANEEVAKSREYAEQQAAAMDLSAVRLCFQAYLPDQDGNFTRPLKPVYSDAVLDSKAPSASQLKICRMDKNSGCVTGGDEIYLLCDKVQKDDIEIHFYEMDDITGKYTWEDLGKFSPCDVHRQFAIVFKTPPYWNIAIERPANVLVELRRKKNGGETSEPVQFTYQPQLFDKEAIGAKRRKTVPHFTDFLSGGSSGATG
# [3] = biological target: T3, GST-Co-NF-kB (Capsaspora owczarzaki, UniProt F1ARL5 200-546)
# T3 sequence: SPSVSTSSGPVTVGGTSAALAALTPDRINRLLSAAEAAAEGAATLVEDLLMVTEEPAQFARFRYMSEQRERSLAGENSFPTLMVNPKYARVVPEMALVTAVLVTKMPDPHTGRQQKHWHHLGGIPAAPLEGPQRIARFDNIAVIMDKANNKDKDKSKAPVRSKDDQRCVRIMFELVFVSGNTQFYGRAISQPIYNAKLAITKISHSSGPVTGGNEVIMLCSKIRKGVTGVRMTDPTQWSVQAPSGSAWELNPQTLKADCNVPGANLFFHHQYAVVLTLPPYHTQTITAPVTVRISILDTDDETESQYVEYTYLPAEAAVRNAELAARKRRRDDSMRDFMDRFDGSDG
# [4] = biological target: T4, GST-Dm-Relish (Drosophila melanogaster, UniProt Q94527 99-473)
# T4 sequence: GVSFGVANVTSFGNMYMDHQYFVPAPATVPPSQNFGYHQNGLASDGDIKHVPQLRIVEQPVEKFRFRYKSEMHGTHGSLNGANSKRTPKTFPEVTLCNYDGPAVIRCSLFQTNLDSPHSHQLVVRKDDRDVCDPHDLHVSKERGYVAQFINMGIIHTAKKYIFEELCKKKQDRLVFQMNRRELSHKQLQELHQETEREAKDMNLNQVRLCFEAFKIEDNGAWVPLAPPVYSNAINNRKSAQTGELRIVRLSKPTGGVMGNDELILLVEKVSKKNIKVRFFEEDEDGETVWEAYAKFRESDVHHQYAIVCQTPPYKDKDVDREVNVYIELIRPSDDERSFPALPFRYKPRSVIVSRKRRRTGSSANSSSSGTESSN
# [5] = biological target: T5, GST-Aq-NF-kB (Amphimedon queenslandica, UniProt A9Y5G7 2-389)
# T5 sequence: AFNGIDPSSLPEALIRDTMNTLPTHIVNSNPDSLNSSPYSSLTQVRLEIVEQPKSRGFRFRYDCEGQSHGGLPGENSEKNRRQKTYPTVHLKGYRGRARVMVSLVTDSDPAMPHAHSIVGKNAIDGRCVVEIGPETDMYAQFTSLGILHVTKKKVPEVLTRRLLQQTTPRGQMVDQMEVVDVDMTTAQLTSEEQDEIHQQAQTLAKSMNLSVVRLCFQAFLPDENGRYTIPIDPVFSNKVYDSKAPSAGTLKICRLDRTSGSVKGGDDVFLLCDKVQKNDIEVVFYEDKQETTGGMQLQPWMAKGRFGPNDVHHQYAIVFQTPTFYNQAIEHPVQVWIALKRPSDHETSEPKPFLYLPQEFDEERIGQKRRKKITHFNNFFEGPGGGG
Sequence,binding signal [1] [z-score],binding signal [2] [z-score],binding signal [3] [z-score],binding signal [4] [z-score],binding signal [5] [z-score]
CCGATTAACATCACGCAATTCCCTGATGTTAATCGGGTCTTGATTCGCTTGACGCTGCTG,2.72,4.1,2.33,1.52,3.43
CCGATTAACATCAAATTCCCTCGTGATGTTAATCGGGTCTTGATTCGCTTGACGCTGCTG,3.11,4.96,2.32,3.26,4.09
CCGATTAACATCACTGGGATTTCTGATGTTAATCGGGTCTTGATTCGCTTGACGCTGCTG,2.53,1.96,1.15,5.55,2.37
CCGATTAACATCAAATTCCCAGATGATGTTAATCGGGTCTTGATTCGCTTGACGCTGCTG,2.43,3.57,3.87,3.52,2.42
CCGATTAACATCAGGAACACCCCTGATGTTAATCGGGTCTTGATTCGCTTGACGCTGCTG,3.14,1.33,1.86,3.5,4.23
CCGATTAACATCAGAAGTTCCCATGATGTTAATCGGGTCTTGATTCGCTTGACGCTGCTG,2.2,2.3,2.44,3.27,2.82
CCGATTAACATCAGGGGATAAAATGATGTTAATCGGGTCTTGATTCGCTTGACGCTGCTG,4.6,5.11,7.5,3.31,4.05
CCGATTAACATCACTTGGGAAACTGATGTTAATCGGGTCTTGATTCGCTTGACGCTGCTG,1.38,2.05,2.44,1.01,1.18
CCGATTAACATCAAGGTACCCCCTGATGTTAATCGGGTCTTGATTCGCTTGACGCTGCTG,5.83,2.82,4.58,2.84,3.11
